# Source: ChEMBL document CHEMBL3988442, “University of Dundee, Small-Polar-MMV Screening Library” (2021)
# Out of some 48,000 compounds screened, about 13,000 (27%) showed an effect of 50% or more. This is one part of the list.
# Test system: Wolbachia pipientis
# Experiment: Anti-Wolbachia Cell-Based Screen
# Assay type: functional
# Design: scale not given: in the data most compounds retested in dose-response had high values
# Details: 5 µM
row,SMILES,Percent Effect
1,Cc1noc([C@@H]2C[C@H]3CN(C(=O)C4CCN(C)CC4)C[C@H]3O2)n1.O=C(O)C(F)(F)F,11.84%
2,CC(NC(=O)NCCn1ccnc1)c1ccc2c(c1)NC(=O)CO2 (stereo unspecified),-0.9133%
3,Cc1cc(-c2cnc(NCc3ccccn3)nc2C(C)C)on1,93.57%
4,Cc1nc(-c2cccc(N3CCC(N4CCCC4)CC3)c2)cs1,-1.882%
5,CN(CCCc1ccccc1)C(=O)CCc1nc(-c2nnc[nH]2)no1,-15.35%
6,CC(C)OCCC1CCCCN1S(N)(=O)=O (stereo unspecified),5.549%
7,CCCc1ccc(C(=O)N2CCn3c(nnc3C(C)C)C2)cc1,1.679%
8,CCn1cc(CN2CCCN(C(=O)c3cc(C)no3)CC2)cn1,149.7%
9,COc1ccc(CN2CCN(c3ncc(Cl)cn3)CC2)cc1,-2.887%
10,c1cnc(N2CCC(NCc3cnc(C4CCC4)s3)CC2)nc1,3.36%
11,CC(=O)N1CCCC(Cc2cnc(-c3c(C)nn(C)c3C)cn2)C1 (stereo unspecified),146.7%
12,Cn1c(C(F)(F)F)nn(CCNC(=O)NCc2ccccc2)c1=O,-13.86%
13,O=c1c2cnc(N3CCCCC3)nc2ccn1-c1ccccc1F,37.48%
14,COC(=O)C1CCCN1C(=O)c1ccc(Cl)cc1F (stereo unspecified),16.38%
15,O=C(c1ccc[nH]1)N1CCc2cc(S(=O)(=O)N3CCOCC3)ccc2C1,106.5%
16,O=C(CC1CCN(c2cccnn2)CC1)Nc1cccnc1,90.02%
17,CN1C(=O)C(c2ccccc2)CC12CCN(CCN)CC2 (stereo unspecified),-103.7%
18,CC(C)n1c2ccccc2c2c1cc(C(=O)N(C)C)n2C,109.8%
19,Cc1csc(N2CCN(C(=O)CCc3nccs3)CC2)n1,0.8841%
20,O=C(CCNS(=O)(=O)c1ccccc1)N1CCOC(c2ccccc2)C1 (stereo unspecified),1.988%
21,Cc1ncccc1O[C@H]1CCN(C(=O)c2cccs2)CC[C@@H]1O,-0.5375%
22,Cn1ccnc1CN1CCN(CC(O)c2cccc(F)c2)CC1 (stereo unspecified),1.006%

row,SMILES,Percent Effect
1,CCN1C[C@@H]2CN(C(=O)NCc3ccccc3)CCC[C@]2(C(=O)O)C1.O=C(O)C(F)(F)F,-6.91%
2,CNc1ncccc1CN1CCCCC1c1ccnc(N)n1 (stereo unspecified),116.5%
3,Cn1ncc2c1NC(=O)CC2c1cc2c(cc1Cl)OCO2 (stereo unspecified),-77.33%
4,CC(C)CC(=O)N1CC(=O)N(Cc2ccco2)CC(O)C1 (stereo unspecified),81.13%
5,CCn1cc(S(=O)(=O)NC2CCCN(CC3CCCCC3)C2)cn1 (stereo unspecified),19.95%
6,CCCc1cncnc1N1CCC(NCc2ccc(O)cc2)CC1,-4.089%
7,CC(=O)c1c(F)cccc1N1CCC(CS(N)(=O)=O)CC1,-2.597%
8,CC1CN(CC(=O)NC2CCCC2)CCN1c1ccc2nncn2n1 (stereo unspecified),1.075%
9,COc1ccc([C@@H]2CN(C(=O)Cc3cccs3)C[C@H]2NC(C)=O)cc1,1.079%
10,COCCN(Cc1ccncc1)C(=O)C1COc2c(cccc2OC)C1 (stereo unspecified),4.804%
11,Cc1cc(C)n(C2CCCN(C(=O)c3c(C)c(C)n[nH]c3=O)C2)n1 (stereo unspecified),-2.25%
12,CC(NC(=O)NCc1cccnc1N(C)C)c1ccc(F)cc1 (stereo unspecified),97.94%
13,NC(=O)Cn1ccnc1C1CCCN(Cc2cccc(Cl)c2F)C1 (stereo unspecified),-13.72%
14,Cc1nc(CN2C(=O)CC[C@@H]3[C@H]2CCN3C(=O)c2ccc[nH]2)cs1,-9.626%
15,CNC(=O)C1(c2cnccn2)CCCN1C(=O)c1ncccc1C (stereo unspecified),109.2%
16,Cc1nc(C(=O)N2CCCCC2c2ccc(CN(C)C)cc2)c(C)o1 (stereo unspecified),-1.477%
17,O=C1OCCN1Cc1ccc(C(F)(F)F)cc1F,-29.22%
18,CCC[C@H]1CN(CCS(C)(=O)=O)C[C@@H]1NC(=O)Cn1cc(C)cn1,-15.47%
19,C=C(C)COc1cccc(CNC(CC(C)C)c2ncnn2C)c1 (stereo unspecified),-17.42%
20,CCCN(CC1COc2ccccc2O1)C(=O)CCn1cncn1 (stereo unspecified),-2.229%
21,CC(O)c1cn(C2CCN(C(=O)C3(C)CCN(C)CC3)CC2)nn1 (stereo unspecified),3.786%
22,Cc1nc(CN2C(=O)COC3(CCN(Cc4nccs4)CC3)C2C)cs1.O=C(O)C(F)(F)F (stereo unspecified),-7.401%

row,SMILES,Percent Effect
1,CN(C)CCCn1ccc(-c2cccc(-c3ccccn3)c2)n1,-1.271%
2,CN1CCC(CO[C@H]2CN(C(=O)c3cccn3C)[C@@H]3COC[C@H]23)CC1,-44.74%
3,Cn1ncnc1NCc1ccc(F)cc1,113.5%
4,CC(C)(O)CN1CCN(C(=O)c2sccc2C2CC2)CC1,-8.363%
5,CCn1cc2c(n1)CN(C(=O)c1ccncc1)CC2COCC1CC1.O=C(O)C(F)(F)F (stereo unspecified),20.52%
6,CCCC(O)CN1CC(C)(C)CN(C(=O)CCc2ccccc2)CC1=O (stereo unspecified),81.6%
7,CC(C)C(=O)NCCNc1nccc(-c2cc(C(=O)O)ccn2)n1,-18.63%
8,CC1CCN(CCCNS(=O)(=O)Cc2ccccc2F)CC1,-5.574%
9,CC(C)Cc1noc(CN(C)C[C@]2(O)CCCN3CCCC[C@@H]32)n1,1.802%
10,N[C@H]1CN(S(=O)(=O)c2ccccc2)C[C@@H]1C1CC1,-7.486%
11,CN(C)S(=O)(=O)N1CC[C@]2(O)CCN(c3cc(C#N)ccn3)C[C@@H]2C1,-4.757%
12,O=C(NCC1CC1)C1CN(C(=O)c2ccco2)CC12CCOCC2 (stereo unspecified),-3.478%
13,Cl.Cn1ccnc1N1CCN(C(=O)Cc2ccc(Cl)cc2)CC1,89.82%
14,CCc1cc(NCCNC(C)=O)nc(N2CCOCC2)n1,-17.29%
15,CCN(CC)C(=O)Cn1cc(C(=O)NCCCc2scnc2C)nn1,7.072%
16,Cc1nc(CN2C[C@@H]3COC[C@]3(COCC(=O)N(C)C)C2)cs1.O=C(O)C(F)(F)F,99.96%
17,CCN(CC)c1nc(C)cc(C(=O)Nc2ccc(Br)cc2)n1,134.8%
18,Cc1cc(CNC(=O)NC(C)c2ccncc2)no1 (stereo unspecified),-0.1893%
19,CN1CCCC(CCC(=O)N2CCc3sc(C(=O)N(C)C)cc3C2)C1 (stereo unspecified),-22.79%
20,CNc1nc(CNC(=O)Nc2cccc(COCCOC(C)C)c2)cs1,-6.236%
21,CC(C)C1CN(C(=O)c2csc(CN(C)C)n2)CCC(=O)N1CC1CC1 (stereo unspecified),-2.363%
22,O=C(N[C@@H]1CCN(c2nc3ccccc3o2)C[C@H]1O)c1cnccn1,6.046%

row,SMILES,Percent Effect
1,COc1ncnc2c1CCN(Cc1cccs1)CC2.O=C(O)C(F)(F)F,-7.322%
2,c1cnc(NCc2noc3c2CN(C2CCOCC2)CC3)nc1,-17.2%
3,O=C(NCCc1ccn(-c2ccccc2)n1)N1CCSCC1,87.95%
4,Cc1ccc(OCC(=O)N(C)Cc2cccc(F)c2)cn1,7.779%
5,Cc1ccc(NC(=O)C(C)N2CCCN(c3nccs3)CC2)c(C)c1 (stereo unspecified),-5.233%
6,Cc1ccc(N2CC3(CCN(Cc4nccn4C)C3)CC2=O)s1.O=C(O)C(F)(F)F (stereo unspecified),20.39%
7,COc1ccc(Cl)cc1CN(C)CC(=O)/N=c1\cc[nH]n1C(C)C1CC1 (stereo unspecified),-13.95%
8,CCS(=O)(=O)c1ncc(CN(C)Cc2ccccn2)n1CCOC,-6.84%
9,CC(C)(C)C(=O)N1C[C@H](c2ccsc2)[C@H]2CN(C3CCCC3)CC[C@H]21.Cl,191.9%
10,CC(C)Cc1cc(C(=O)N2CCCN(c3cccnn3)CC2)[nH]n1,-1.538%
11,COc1ccc(Cc2ncc3c(n2)CN(C(=O)CCO)C3)cc1,-39.39%
12,CC1(C)CN(C(=O)CC2CCC2)C[C@]1(C)O,6.618%
13,CCc1nc(C)c(C(=O)N2CCCC(c3noc(C)n3)C2)s1 (stereo unspecified),-3.627%
14,Cc1cc(F)ccc1CN1CCCC(O)(CN2CCCC2)C1 (stereo unspecified),20.34%
15,CC(C)N1CCc2[nH]nc(C(=O)N3CCN(C)CC3)c2C1.O=C(O)C(F)(F)F.O=C(O)C(F)(F)F.O=C(O)C(F)(F)F,-19.75%
16,CN(Cc1noc(C2CC2)n1)CC1CCN(CCO)CC1,15.04%
17,CC(NCc1nnc2n1CCCC2)c1nc(C(C)(C)C)no1 (stereo unspecified),3.435%
18,CCOc1ncccc1CNC(=O)CN1CCCCCC1=O,-62.17%
19,CC(C)CN1CCCC(c2nc(O)c3cc(F)ccc3n2)C1 (stereo unspecified),102.2%
20,Cc1ccc(-c2ccnc(N(C)CC3CCCN3C)n2)c(C)n1 (stereo unspecified),123%
21,Cc1cnn(CC2CCN(CC(O)CN3CCC(C)CC3)CC2)c1 (stereo unspecified),0.7757%
22,CC(C)n1cnnc1CN(C)C(=O)C1CCCN(CC(N)=O)C1 (stereo unspecified),92.86%

row,SMILES,Percent Effect
1,CCC(CC)CNC(=O)N(C)C(C)c1ccccn1 (stereo unspecified),-0.07078%
2,Cn1cc(C2CN(C(=O)Cc3coc(-c4ccccc4)n3)CCO2)cn1 (stereo unspecified),-11.89%
3,CCn1ccnc1CN1CCCN(C(=O)c2cccn2C)CC1,1.946%
4,Cc1ncsc1CCN(C)C(=O)CN1CCCCCC1=O,-1.63%
5,COc1cc(N2CC3(CCN(S(=O)(=O)C4CC4)C3)C2)ncn1,-10.78%
6,CCNC(=O)N[C@H]1C[C@@H](Cc2cc(CN3CCCCC3)on2)C1(C)C,1.239%
7,CC(C)OCc1ncn2c1CN(Cc1nccs1)CCC2.O=C(O)C(F)(F)F,19.89%
8,CCN(Cc1cnn(CC)c1)C(=O)Cn1c(=O)c(C)nc2ccccc21,-5.598%
9,Cc1ccc(OC2CCN(C(=O)C(C)Cn3cccn3)CC2)cc1 (stereo unspecified),-8.941%
10,O=C(Nc1ncn(Cc2cccc(Br)c2)n1)C1CCC1,6.264%
11,O=C(Cn1ccc(=O)cc1)N1C[C@H]2CC[C@@H]1CN(c1ncccn1)C2,-6.945%
12,CCn1cc(-c2cc(C(F)F)n3nc(CCC(=O)O)nc3n2)cn1,98.47%
13,O=C(c1sccc1C1CC1)N1CCN(Cc2cscn2)CC1,132.1%
14,O=C(NCc1ccco1)[C@H]1C[C@@H]2CCN(c3cccc(F)c3)C[C@H]2O1.O=C(O)C(F)(F)F,104.2%
15,Cc1cccn2c(=O)cc(CSCC(=O)Nc3nnc(C(C)C)s3)nc12,100.1%
16,COc1ccc(-n2c(COC(C)C)n[nH]c2=O)cc1,8.862%
17,O=C(O)CC1COCCN1C(=O)C1(c2ccc(Cl)cc2)CCC1 (stereo unspecified),14.34%
18,CCCNC(=O)NCc1ccccc1NS(=O)(=O)c1ccccc1,1.164%
